High-throughput results as filed in PubChem BioAssay.
Sampled rows, rich in hits. Any-hit rate of the full collection: about 3.1%.
PLK1 PBD inh – blocks phosphopeptide binding to human PLK1 polo-box domain | Plk1 PBD binding of FITC phosphopeptide, fluorescence polarization | 2.8% of 360,000 active | P53350 | Potency, µM, for inactives: max response, negative = inhibition, usual class: inhibitors; further: series mostly up to about 57 µM; on the % scale 0 is the no-effect control and ±100 the full control effect; nearly all actives have a fitted effect of over 65% in size
Tb PFK block – inhibitors of T. brucei phosphofructokinase | 0.17% of 330,000 active | T. brucei PFK, ADP-Glo luminescence | Potency, µM (highest dose often 57.5 µM), for the others: at the top dose activity, negative = inhibition, hits mostly inhibitors | AID 485367 | O15648;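 further: 0% = uninhibited 1x PFK enzyme wells and -100% = no-enzyme wells; nearly all actives have a fitted effect of over 60% in size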
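1.25 nM PFK with 0.5 mM F6P and 0.1 mM ATP in 0.1 M TEA pH 8.0, 5 mM MgCl2, incubated 45 min at room temperature; ADP measured by ADP-Glo luminescence; compounds titrated up to 57 uM.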
Pin1 inh – blocks the human prolyl isomerase Pin1. 0.009% of 390,000 active. Potency, µM (series often up to 115 µM), for the others: at the highest dose activity, negative = inhibition, actives largely listed as inhibitors. AID 504891. Pin1 FP peptide displacement, HiFluor488, 10 min; active means well fitted inhibition curve with a large enough effect in the polarisation, with a control signal flat, not every such curve was filed as active; inconclusive means small, poorly fitted or top-dose-only effect, or effect the other way, or a change in a side signal; inactive means no such curve, though single readings can be large or run the other way; the % refers to the polarisation; further: on the % scale 0 is the no-effect control and ±100 the full control effect
Target sequence (Q13526 whole entry, looked up): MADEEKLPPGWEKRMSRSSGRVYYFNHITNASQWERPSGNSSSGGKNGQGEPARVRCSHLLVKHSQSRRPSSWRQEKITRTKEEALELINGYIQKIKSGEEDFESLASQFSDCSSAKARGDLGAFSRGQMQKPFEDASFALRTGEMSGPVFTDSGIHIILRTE
VDR inh – blocks the human vitamin D receptor; P11473; VDR-SRC2-3 peptide fluorescence polarization, 2 h; Potency, µM, for inactives: max response, negative = inhibition, hits mostly inhibitors; 0.93% of 400,000 active; AID 504847; further: on the % scale 0 is the no-effect control and ±100 the full control effect
Target sequence (P11473 whole entry, looked up): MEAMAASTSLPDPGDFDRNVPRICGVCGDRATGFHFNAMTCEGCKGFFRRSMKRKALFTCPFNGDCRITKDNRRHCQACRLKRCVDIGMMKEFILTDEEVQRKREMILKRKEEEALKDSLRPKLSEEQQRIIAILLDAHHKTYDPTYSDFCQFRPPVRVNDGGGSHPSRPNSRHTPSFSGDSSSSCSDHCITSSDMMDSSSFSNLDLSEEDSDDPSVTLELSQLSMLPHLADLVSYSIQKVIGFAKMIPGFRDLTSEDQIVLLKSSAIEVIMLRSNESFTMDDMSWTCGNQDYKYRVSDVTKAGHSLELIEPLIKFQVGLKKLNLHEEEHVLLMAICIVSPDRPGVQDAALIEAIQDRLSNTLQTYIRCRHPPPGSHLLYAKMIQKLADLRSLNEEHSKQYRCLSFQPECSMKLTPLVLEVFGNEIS
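FP read-out; VDR + SRC2-3 coactivator peptide; 23 nl compound by pintool; 2 h RT incubation; reagents held at 4 deg C, protected from light.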
S-ASM inh – human S-ASM enzyme inhibition; P17405; placental ASM, HMU-PC fluorogenic substrate, 60 min; Potency, µM (top dose mostly 57.5 µM), without a hit: top-dose activity change, negative = inhibition, actives largely listed as inhibitors; 0.006% of 340,000 active
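qHTS format. ASM enzyme prepared from human placenta hydrolyses the fluorogenic substrate HMU-PC0 (9 uM final) over 60 min at 37 °C after a 10 min compound preincubation.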
TDP1 block – TDP1 (human) enzyme inhibition | Q9NUW8 | 0.28% of 350,000 active | recombinant TDP1, AlphaScreen DNA substrate cleavage | Potency, µM (titrated, usually from 130 µM), inactives show at the top dose activity change, negative = inhibition, actives largely listed as inhibitors; further: on the % scale 0 is the no-effect control and ±100 the full control effect; nearly all actives have a fitted effect of over 40% in size
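Recombinant E. coli-expressed Tdp1 (1 nM) preincubated with compound 15 min at RT, then 5'-biotin/3'-phosphotyrosine-FITC DNA substrate (15 nM) added for 5 min. AlphaScreen beads (10 ug/ml) added, 10 min RT; tyrosine-FITC cleavage read as signal loss.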
Active calls of the source: *; u = inconclusive; x = no result given; [ ] = remark or other dose. Unless noted, the call rests on the fitted dose curve; in most records, active means well fitted curve in the direction sought with a large enough effect; inconclusive means small, poorly fitted or top-dose-only effect, or another doubt; inactive means no such curve, though single readings can be large; an effect the other way counts as inactive or inconclusive. Potency means the concentration at half of the fitted maximal effect.

SMILES	PLK1 PBD inh	Tb PFK block	Pin1 inh	VDR inh	S-ASM inh	TDP1 block
CN(C)CCCn1c(=S)[nH]c2sc3c(c2c1=O)CCCC3	18.9µM*	-5.3%	-5.1%	u	78.2%	-3.3%[0.0935 µM]
Cc1cc(Br)ccc1-n1[nH]c(C)c(C=Nc2cccc3nsnc23)c1=O	26.7µM*	-5.9%	u	-18.4%	-21.8%	5.7%
COc1cc(/C=C2\C(=N)N3N=C(S(C)(=O)=O)SC3=NC2=O)ccc1OS(=O)(=O)c1ccc(C)cc1	23.8µM*	-1.2%	u	u	u	-16.9%
COc1ccc(C)cc1NC(=O)C(OC(=O)c1cnccn1)c1ccccc1 (stereo not drawn)	1.1%	-0.4%	3.4%	-10.5%	-1.0%	-11.8%
CC1Cc2ccccc2N1c1ncnc2c1nnn2Cc1ccccc1Cl (stereo not drawn)	26.7µM*	-5.1%	-2.7%	1.7%	3.0%	1.0%[56.1 µM]
CCOC(=O)c1cc(-c2ccccc2C)nn1Cc1cc(CC)no1	3.1%	-0.5%	-2.0%	-0.5%	-0.7%	56.2µM*
O=C(CCCCCNC(=O)c1ccccc1)N/N=C/c1ccco1	-11.6%	-20.4%	-0.7%	-9.0%	1.4%	39.8µM*
COc1ccc(C(=O)c2cn(CC(=O)Nc3ccc4c(c3)OCO4)c3ccc(OC)cc3c2=O)cc1	x	x	150.3%	13.7%	x	6.4%
CC(=O)Nc1ccc2sn(-c3ccccc3)c(=O)c2c1	3.36µM*	x	x	x	x	x
CCCc1ccccc1OCCNC(C)=O	3.36µM*	-9.6%	0.1%	u	0.1%	-1.1%
Cc1cccc(C(=O)NC2CCN(C#N)CC2)c1	x	x	0.7%	x	x	-0.6%
CC(C(=O)O)C1CCC2C3CC=C4CC(O)CC[C@@]4(C)C3CC[C@]12C (stereo partly drawn)	x	x	x	11.2%	x	6.3%
C=C1C=CS(=O)(=O)N(C(CC(C)C)C(=O)OC)C1 (stereo not drawn)	x	x	2.9%	-23.6%	x	9.1%
O=C(OCC#CCSc1nnc(-c2cccc3ccccc23)o1)c1cccc(F)c1	x	x	6.3%	x	x	-8.7%
CCN1CCN(CCCN(Cc2ccco2)C(=S)Nc2ccc(C)c(Cl)c2)CC1	-15.8%	0.2%	-4.1%	-9.3%	2.8%	0.0%
CCCCCCCCCCCCCCCC(=O)N[C@@H](COP(=O)(O)O)C(=O)O	x	x	x	12.6µM*	x	4.3%
CC(C)c1ccccc1NC(=O)CCc1nc2ccccc2s1	u	-1.3%	-1.8%	-30.6%	3.3%	7.9%
COc1ccc(C(=O)COC(=O)CCN2C(=O)C3C4CCC(C4)C3C2=O)cc1 (stereo not drawn)	-8.0%	2.6%	-1.7%	-3.4%	4.2%	0.0%
Cc1cc(C)cc(NC(=O)C(=O)NC(C)c2ccccc2)c1 (stereo not drawn)	x	x	18.2%	-7.8%	x	-4.0%[12.3 µM]
CCOC(=O)c1c(N)sc2c1CCC1C(=O)N(C3CCCCC3)C(=O)C21 (stereo not drawn)	18.9µM*	7.1%	15.6%	-9.2%	6.4%	3.1%
CC(C)CCNC(=O)NC(=O)COC(=O)/C=C/c1cc(Br)ccc1F	15µM*	-1.1%	-2.6%	u	4.0%	1.1%
Cc1ncc(CO)c(/C=N/N=C/c2ccccc2O)c1O	-1.6%	2.8%	-5.2%	-10.2%	26.2%	2.6%
COCC(=O)Nc1cc(Sc2ccccc2)ccc1N=C(NC(=O)OC)NC(=O)OC	x	x	x	1.4%	x	x
Cc1ccn2c(=O)c(C(=O)NCCc3ccccc3)c(O)nc2c1	x	x	5.4%	-7.6%	x	4.9%
CCOc1ccc2nc(NC(=O)c3ccccc3)sc2c1	x	x	5.4%	u	x	2.9%[2.28 µM]
SMILES	PLK1 PBD inh	Tb PFK block	Pin1 inh	VDR inh	S-ASM inh	TDP1 block
CCOc1ccc(S(=O)(=O)NCCC(=O)N2CCN(c3ccc(OC)cc3)CC2)cc1	21.2µM*	2.2%	-3.8%	-6.5%	6.4%	4.3%
CCN(C(=O)Cn1c(=O)oc2ccccc21)c1cccc(C)c1	26.7µM*	14.1%	0.1%	-27.0%	0.1%	x
O=C(COc1cccc2ccccc12)Nc1cc(Cl)ccc1C(=O)O	21.2µM*	0.2%	-10.1%	-30.0%	8.3%	5.2%
CN(C)c1ccc(C(=S)NCc2ccco2)cc1	18.9µM*	2.6%	12.4%	u	3.7%	0.0%
CCCCOCc1cc(CN2CCN(c3cccc(Cl)c3)CC2)c(O)c2ncccc12	x	x	16.0%	9.8%	x	10.1%
CC1CCC(NC(=O)CNC(=O)Cc2cccc3ccccc23)CC1 (stereo not drawn)	23.8µM*	-1.7%	0.9%	u	-0.8%	8.2%
O=C(O)c1ccccc1NC(c1ccccc1)c1ccc2cccnc2c1O (stereo not drawn)	0.597µM*	x	u	35.5µM*	-3.6%	x
CC(O)[C@@H](O)[C@H]1CNc2nc(N)[nH]c(=O)c2N1 (stereo partly drawn)	x	x	x	x	x	16.6%[56.1 µM]
CC(C)=CCC/C(C)=C/COc1c2ccoc2cc2oc(=O)ccc12	x	x	u	-29.1%	x	x
COc1ccccc1Cn1[nH]nnc1=S	23.8µM*	6.7%	4.6%	-14.8%	0.7%	11.4%
Cc1ccc(CNc2ncnc3ccc(-c4c(C)noc4C)cc23)cc1	x	x	4.4%	x	x	9.7%
Cc1cccc(C)c1NC(=O)C1CCCN1S(=O)(=O)c1ccccc1 (stereo not drawn)	0.6%	1.5%	4.5%	-22.0%	0.2%	6.9%
COCCOC(=O)/C(=C/c1ccc(OC(=O)c2ccccc2)cc1)C(C)=O	21.2µM*	-5.5%	-6.3%	22.4µM*	-1.3%	2.6%
CCOc1ccc(S(=O)(=O)N2CCN(c3nc(-c4ccccc4)nc4ccccc34)CC2)cc1	x	x	0.2%	5.2%	x	-0.3%
COc1ccc(/C=N/NC(=O)Cn2cnc3c2c(=O)n(C)c(=O)n3C)c(OC)c1OC	-19.8%	0.8%	-1.8%	0.8%	2.6%	x
Cc1cccc(COc2ccc(/C=N/NC(=O)c3nnn(-c4nonc4N)c3C)cc2)c1	21.2µM*	-8.0%	-6.1%	u	1.2%	1.9%
N#Cc1cccc(-c2cncnc2NCc2cccnc2)c1	x	x	x	-8.5%	x	x
COC(=O)c1c(NC(C)=O)sc(C(=O)Nc2ccccc2F)c1C	23.8µM*	-13.5%	1.2%	-12.1%	-2.7%	2.4%
O=C(Nc1ccc(N2CCOCC2)cc1N1CCOCC1)c1ccco1	26.7µM*	0.1%	-4.6%	u	1.6%	6.5%
